Results filed as inconclusive are left out. Unmarked numbers belong to inactive results. Activity calls are given as the source filed them. Calls come from the whole dose curve; as a rule, active = well fitted cell-killing curve with a large enough effect in the repeat runs; inconclusive = weak or mixed curves; inactive = flat fitted curve, though single readings scatter.
test: qHTS RealTime-Glo MT Cell Viability Assay in HepG2 cells - 16 hour (AID 1224885); conditions: RealTime-Glo luminescence; series mostly up to 76.8 µM; activity change, negative = cytotoxic: at the top concentration; note: nearly all actives have a fitted effect of over 50% in size
From the text: U.S. Tox21 Program National Center for Advancing Translational Sciences [NCATS] NIH Chemical Genomics Center [NCGC] U.S. Environmental Protection Agency [EPA] National Institutes of Environmental Health Sciences [NIEHS] National Toxicology Program [NTP] U.S. Food and Drug Administration [FDA] Tox21 Assay Overview: Measure of cell viability is critical in the cell-base assay. Analysis of cell viability is necessary for the characterization of cell responses to cytotoxic drugs and environmental stress. A RealTime-Glo MT Cell Viability Assay to monitor cell viability in real time of continues cell culture during 40 hours of compound treatment was used to screen Tox21 10K library compounds in HepG2 cells. The RealTime-Glo MT Cell Viability Assay is a nonlytic, homogeneous, bioluminescent method to measure cell viability in real time using a simple, plate-based method. The assay involves adding NanoLuc luciferase and a cell-permeant prosubstrate to cells in culture. Viable cells reduce the proprietary prosubstrate to generate a substrate for NanoLuc luciferase. This substrate diffuses from cells into the surrounding culture medium, where it is rapidly used by the NanoLuc Enzyme to produce a luminescent signal. The signal correlates with the number of viable cells, making the assay well suited for cytotoxicity studies.
Tox21 Assay Protocol Summary: The mixture of HepG2 cell suspension and reagents were dispensed at 600cells/6 ul/well in 1536-well tissue culture treated black solid bottom plates using a Multidrop dispenser. After the assay plates were incubated at a 37 C/5% CO2 incubator for 5 hours, 23 nL of compounds dissolved in DMSO, positive and negative controls was transferred to the assay plate by a pintool work station. The plates were incubated at 37 C for 40 hours. The luminescence intensity were measured at 0h, 8h, 16h, 24h, 32h and 40h time points using ViewLux plate reader during compound treatment.
% is set by controls: 0 for no effect and ±100 for the full control effect; potency is the fitted concentration of half-maximal effect.

Row | SMILES | activity change, negative = cytotoxic | Potency
1 | O=[N+]([O-])c1ccc(CO)cc1 | -2.87% | –
2 | CC(C)=CCC[C@H](C)CC=O | 0.166% | –
3 | CCOc1nc(F)cc2nc(S(=O)(=O)Nc3c(Cl)cccc3C(=O)OC)nn12 | -1.89% | –
4 | CCCCNc1ccc(NCCCC)c2c1C(=O)c1ccccc1C2=O | 0.554% [at 15.8 µM] | –
5 | Clc1ccc2c(Cl)ccnc2c1 | 0.205% | –
6 | O=C1CCC(=O)N1 | 0.15% | –
7 | Cc1ccc2sc3cccc(C)c3c2c1 | -1.69% | –
8 | O=C(c1ccccc1)c1ccc(Cl)cc1 | -3.6% | –
9 | CCN(CC)c1ccc(N=Nc2ccccc2)cc1 | -15% | –
10 | O=C1C=CC(=O)N1c1cccc(N2C(=O)C=CC2=O)c1 | – | 15.5 µM (active)
11 | COc1cc([C@@H]2c3cc4c(cc3[C@@H](O[C@@H]3O[C@@H]5CO[C@@H](C)O[C@H]5[C@H](O)[C@H]3O)[C@H]3COC(=O)[C@H]23)OCO4)cc(OC)c1O | -9.29% | –
12 | CN1CC[C@H](c2c(O)cc(O)c3c(=O)cc(-c4ccccc4Cl)oc23)[C@H](O)C1 | -16.1% [at 35.3 µM] | –
13 | C=CC(=O)OCCOC1C2CCC1C1CC=CC12 (stereo not given) | 0.672% [at 15.8 µM] | –
14 | CCCCCCCCCCCCCCCCC(C(=O)O)C(O)(CC(=O)O)C(=O)O (stereo not given) | -10.3% [at 35.3 µM] | –
15 | Nc1cc([N+](=O)[O-])ccc1Cl | 0.762% | –
16 | C=COCCCC | -6.32% | –
17 | CC(C)(C)c1cc(CCC(=O)OCCSCCOC(=O)CCc2cc(C(C)(C)C)c(O)c(C(C)(C)C)c2)cc(C(C)(C)C)c1O | -12.8% [at 35.3 µM] | –
18 | CCOC=C(C(=O)OCC)C(=O)OCC | -1.15% | –
19 | CCCCCCCCCC[N+](C)(CCCCCCCCCC)CCC[Si](OC)(OC)OC | – | 49 µM (active)
20 | SC1CCCCC1 | 0.401% | –

Row | SMILES | activity change, negative = cytotoxic | Potency
21 | c1ccc(-c2ccc(C(c3ccccc3)n3ccnc3)cc2)cc1 (stereo not given) | -18.9% [at 35.3 µM] | –
22 | CC1CCC(C(C)(C)O)CC1 (stereo not given) | 2.85% | –
23 | CC1=C(/C=C/C(C)=C/C=C/C(C)=C\C(=O)O)C(C)(C)CCC1 | -8.77% | –
24 | Nc1c(Br)cc([N+](=O)[O-])cc1Br | -7.17% | –
25 | Oc1cccc2c(O)cccc12 | -2.31% | –
26 | Cc1ccc(C=O)cc1 | 2.41% [at 35.3 µM] | –
27 | C[C@H]1O[C@@H](O[C@H]2CC[C@@]3(C)[C@H](CC[C@@H]4[C@@H]3C[C@@H](O)[C@]3(C)[C@@H](C5=CC(=O)OC5)CC[C@]43O)C2)C[C@H](O)[C@@H]1O[C@H]1C[C@H](O)[C@H](O[C@H]2C[C@H](O)[C@H](O[C@@H]3O[C@H](CO)[C@@H](O)[C@H](O)[C@H]3O)[C@@H](C)O2)[C@@H](C)O1 | -15.3% [at 35.3 µM] | –
28 | CCOC(=O)[C@H](O)[C@@H](O)C(=O)OCC | -1.96% | –
29 | Nc1ccc(Oc2cccc(Oc3ccc(N)cc3)c2)cc1 | -0.65% | –
30 | Cc1cc(C)c(O)c(C(C)(C)C)c1 | -16.1% | –
31 | CCCC(=O)c1cc(O)c(O)cc1O | 0.765% | –
32 | C=C(C)CCO | -11% | –
33 | Cc1ccc2n[nH]nc2c1 | 1.99% | –
34 | CCCC(C)C=O (stereo not given) | -0.519% | –
35 | CC(C)(C)c1ccc(OC2CCCCC2O)cc1 (stereo not given) | -12.1% | –
36 | C=CC(=O)O[C@H]1C[C@@H]2CC[C@@]1(C)C2(C)C | 1.19% | –
37 | CC(=O)Nc1ccc(N=Nc2cc(C)ccc2O)cc1 | -8.81% | –
38 | O=C1CCCCCCCCCCCCCC1 | -9.07% | –
39 | O[Si](c1ccccc1)(c1ccccc1)c1ccccc1 | -16.9% | –
40 | Cc1ccc(S(=O)(=O)C(I)I)cc1 | – | 11 µM (active)
